What was measured:
Format in all cases: functional
Plasmodium falciparum [1] = assay: GSK_TCMDC: Inhibition of Plasmodium falciparum 3D7 in whole red blood cells, using parasite LDH activity as an index of growth. Test compounds present at 2uM
Plasmodium falciparum [2] = assay: GSK_TCMDC: Inhibition of Plasmodium falciparum Dd2 in whole red blood cells, using parasite LDH activity as an index of growth. Test compounds present at 2uM
HepG2 = assay: GSK_TCMDC: Percent inhibition of human HepG2 cell line. Test compounds present at 10uM.

Cl.N=c1n(Cc2ccc(Cl)cc2)c2ccccc2n1CC(O)c1ccc(Cl)c(Cl)c1 (configuration not stated)
Inhibition (Plasmodium falciparum [1]): 98% | Inhibition (Plasmodium falciparum [2]): 99% | Inhibition (HepG2): 58%

OCCc1ccc(Nc2nccc(-c3nnc4ccccn34)n2)cc1
Inhibition (Plasmodium falciparum [1]): 93% | Inhibition (Plasmodium falciparum [2]): 46% | Inhibition (HepG2): 63%

CC(CN(C)C)C(=O)Nc1ccc(-c2csc(-c3nc4ccccc4[nH]3)c2)cc1 (configuration not stated)
Inhibition (Plasmodium falciparum [1]): 84% | Inhibition (Plasmodium falciparum [2]): 19% | Inhibition (HepG2): 28%

COc1cccc(CNC(=O)NC2CCN(c3ccnc(Nc4cc(OC)c(OC)c(OC)c4)n3)C2)c1 (configuration not stated)
Inhibition (Plasmodium falciparum [1]): 93% | Inhibition (Plasmodium falciparum [2]): 84% | Inhibition (HepG2): 15%

Cc1cccc2nc(-c3ccc(-c4ccc(NC(=O)C(C)CN(C)C)cc4)s3)[nH]c12 (configuration not stated)
Inhibition (Plasmodium falciparum [1]): 100% | Inhibition (Plasmodium falciparum [2]): 98% | Inhibition (HepG2): 23%

COc1ccc(-c2ccc(NC(=O)c3cccc(Cl)c3)cc2)cc1CN1CCC(O)CC1.O=C(O)C(F)(F)F
Inhibition (Plasmodium falciparum [1]): 100% | Inhibition (Plasmodium falciparum [2]): 12% | Inhibition (HepG2): 15%

O=C(/C=C/c1ccc(Cl)c(Cl)c1)NCCCCCCN1CCN(C(=O)Nc2ccc(Cl)c(Cl)c2)CC1
Inhibition (Plasmodium falciparum [1]): 88% | Inhibition (Plasmodium falciparum [2]): 0% | Inhibition (HepG2): 23%

CCOC(=O)/C(=N\OC(C(=O)OC(C)(C)C)c1ccccc1)c1csc(NC(c2ccccc2)(c2ccccc2)c2ccccc2)n1 (configuration not stated)
Inhibition (Plasmodium falciparum [1]): 89% | Inhibition (Plasmodium falciparum [2]): 68% | Inhibition (HepG2): 14%

Clc1ccc(CNc2nc(NCCc3c[nH]cn3)nc(Nc3ccc4c(c3)OCO4)n2)cc1
Inhibition (Plasmodium falciparum [1]): 84% | Inhibition (Plasmodium falciparum [2]): 6% | Inhibition (HepG2): 8%

Cc1ccc(C(=O)Nc2ccc(-c3nc4ccccc4[nH]3)cc2)cc1S(=O)(=O)N1CCOCC1
Inhibition (Plasmodium falciparum [1]): 90% | Inhibition (Plasmodium falciparum [2]): 16% | Inhibition (HepG2): 56%

C=CCNC(=O)CCCNC(=N)N.Cl
Inhibition (Plasmodium falciparum [1]): 98% | Inhibition (Plasmodium falciparum [2]): 12% | Inhibition (HepG2): 0%

CC1(C)N=C(N)N=C(N)N1OCc1ccc2c(c1)OCO2
Inhibition (Plasmodium falciparum [1]): 93% | Inhibition (Plasmodium falciparum [2]): 86% | Inhibition (HepG2): 66%

COc1ccc(CNCc2ccc(-c3ccc(-c4nc5cc(C(F)(F)F)ccc5[nH]4)s3)cc2)cc1.O=C(O)C(F)(F)F
Inhibition (Plasmodium falciparum [1]): 100% | Inhibition (Plasmodium falciparum [2]): 98% | Inhibition (HepG2): 38%

COc1cc2nccc(Nc3ccc4c(cnn4Cc4cccc(F)c4)c3)c2cc1OC.Cl
Inhibition (Plasmodium falciparum [1]): 100% | Inhibition (Plasmodium falciparum [2]): 99% | Inhibition (HepG2): 29%

CC(C)N1CCC(N(Cc2ccc(-c3ccc(C(F)(F)F)cc3)cc2)C(=O)Cn2c(CCc3cccc(F)c3F)cc(=O)c3c2CCC3)CC1.O=C(O)C(O)C(O)C(=O)O
Inhibition (Plasmodium falciparum [1]): 100% | Inhibition (Plasmodium falciparum [2]): 62% | Inhibition (HepG2): 30%

O=C(Nc1ccc(-c2nc3ccccc3[nH]2)cc1)c1cccc(S(=O)(=O)N2CCOCC2)c1
Inhibition (Plasmodium falciparum [1]): 89% | Inhibition (Plasmodium falciparum [2]): 43% | Inhibition (HepG2): 6%

Cc1c(C)n(Cc2ccccc2)c2ncnc(OC3CCN(CC(=O)NCC4CC4)CC3)c12
Inhibition (Plasmodium falciparum [1]): 92% | Inhibition (Plasmodium falciparum [2]): 79% | Inhibition (HepG2): 17%

O=C(Nc1ccc(Cl)cc1F)NC1CCN(CCCCCNC(=O)C2CC2c2ccc(Cl)c(Cl)c2)CC1 (configuration not stated)
Inhibition (Plasmodium falciparum [1]): 100% | Inhibition (Plasmodium falciparum [2]): 27% | Inhibition (HepG2): 46%

Cc1ccc(-c2ccc3c(c2)C=C(C(=O)NC2CCN(CCNC(=O)c4cccc(C(F)(F)F)c4)CC2)CCC3)cc1.O=C(O)C(F)(F)F
Inhibition (Plasmodium falciparum [1]): 100% | Inhibition (Plasmodium falciparum [2]): 56% | Inhibition (HepG2): 25%

CCCNCCc1ccc(NS(=O)(=O)c2cccc(-c3ccc(Cl)cc3)c2)cc1.Cl
Inhibition (Plasmodium falciparum [1]): 100% | Inhibition (Plasmodium falciparum [2]): 36% | Inhibition (HepG2): 36%

CN(C)CCCOc1cc(NC(=O)Nc2ccc(-c3ccncc3)c3ccccc23)ccc1I.Cl
Inhibition (Plasmodium falciparum [1]): 100% | Inhibition (Plasmodium falciparum [2]): 97% | Inhibition (HepG2): 46%

N=C(NCCCCCCCCNC(=N)Nc1ccc(Cl)cc1)Nc1ccc(Cl)cc1
Inhibition (Plasmodium falciparum [1]): 93% | Inhibition (Plasmodium falciparum [2]): 89% | Inhibition (HepG2): 10%

COc1ccc(-c2cnc(N)c(-c3ccc(O)c(OC)c3)c2)cn1
Inhibition (Plasmodium falciparum [1]): 97% | Inhibition (Plasmodium falciparum [2]): 98% | Inhibition (HepG2): 23%

Cc1cc(I)ccc1Nc1nc2nonc2nc1Nc1ccc(I)cc1C
Inhibition (Plasmodium falciparum [1]): 100% | Inhibition (Plasmodium falciparum [2]): 96% | Inhibition (HepG2): 78%

CN(CCCc1c[nH]c2ccccc12)CC1CCN(C(=O)/C=C/c2ccc(Cl)c(Cl)c2)CC1
Inhibition (Plasmodium falciparum [1]): 99% | Inhibition (Plasmodium falciparum [2]): 25% | Inhibition (HepG2): 37%

O=C(C1CC1c1ccccc1)N(Cc1ccc(-c2ccc(CNCCc3ccccc3)cc2)cc1)C1CCNCC1.O=C(O)C(F)(F)F (configuration not stated)
Inhibition (Plasmodium falciparum [1]): 96% | Inhibition (Plasmodium falciparum [2]): 39% | Inhibition (HepG2): 36%

CCCSc1nc2c(c(=O)n1Cc1ccco1)C1(CCCCC1)Cc1ccccc1-2
Inhibition (Plasmodium falciparum [1]): 100% | Inhibition (Plasmodium falciparum [2]): 95% | Inhibition (HepG2): 0%

COc1cc(-c2cnc(N)c(-c3nc4ccccc4[nH]3)c2)cc(OC)c1OC.Cl
Inhibition (Plasmodium falciparum [1]): 100% | Inhibition (Plasmodium falciparum [2]): 57% | Inhibition (HepG2): 59%

CCOc1cc(C)ccc1C1CCN(CCCCNC(=O)c2ccc(NC(=O)c3cc(Cl)cc(Cl)c3)cc2)CC1
Inhibition (Plasmodium falciparum [1]): 99% | Inhibition (Plasmodium falciparum [2]): 78% | Inhibition (HepG2): 4%

O=C(Nc1ccc2c(c1)CCN2C1CCN(Cc2csc3ccccc23)C1)c1ccco1 (configuration not stated)
Inhibition (Plasmodium falciparum [1]): 95% | Inhibition (Plasmodium falciparum [2]): 95% | Inhibition (HepG2): 0%

Cc1cccc2nc(-c3ccc(-c4cccc(CNC5CCN(C)CC5)c4)s3)[nH]c12.O=C(O)C(F)(F)F
Inhibition (Plasmodium falciparum [1]): 98% | Inhibition (Plasmodium falciparum [2]): 73% | Inhibition (HepG2): 21%

CCN(CC)CCN(Cc1ccc(-c2ccc(C(F)(F)F)cc2)cc1)C(=O)Cn1c(CCc2cccc(F)c2F)nc(=O)c2cc(F)c(F)cc21.O=C(O)C(O)C(O)C(=O)O
Inhibition (Plasmodium falciparum [1]): 100% | Inhibition (Plasmodium falciparum [2]): 56% | Inhibition (HepG2): 41%

Cc1ccc2nc3ccccc3c(NCCN3CCN(C)CC3)c2c1.Cl
Inhibition (Plasmodium falciparum [1]): 100% | Inhibition (Plasmodium falciparum [2]): 6% | Inhibition (HepG2): 19%

O=C(Cn1c(CCc2cccc(F)c2F)nc(=O)c2ccccc21)N(Cc1ccc(-c2ccc(C(F)(F)F)cc2)cc1)C1CCN(C2CCOCC2)CC1.O=C(O)C(O)C(O)C(=O)O
Inhibition (Plasmodium falciparum [1]): 100% | Inhibition (Plasmodium falciparum [2]): 76% | Inhibition (HepG2): 97%

Cc1ccc(NC(=O)NC2CCN(c3ccnc4cc(Cl)ccc34)C2)cc1.O=C(O)C(F)(F)F (configuration not stated)
Inhibition (Plasmodium falciparum [1]): 100% | Inhibition (Plasmodium falciparum [2]): 96% | Inhibition (HepG2): 19%

CN(c1ccc(NC(=O)Nc2cccc(Cl)c2)cc1)c1ccnc(N)n1.Cl
Inhibition (Plasmodium falciparum [1]): 100% | Inhibition (Plasmodium falciparum [2]): 40% | Inhibition (HepG2): 75%

Cc1nc2cc(/C=C/C(=O)NC3CCC(CCN4CCc5ccc(C#N)cc5CC4)CC3)ccc2[nH]1.Cl (configuration not stated)
Inhibition (Plasmodium falciparum [1]): 88% | Inhibition (Plasmodium falciparum [2]): 21% | Inhibition (HepG2): 7%

Cc1ccc(-c2nc(N3CCN(C(=O)c4ccco4)CC3)c3ccc(Cl)cc3n2)cc1
Inhibition (Plasmodium falciparum [1]): 90% | Inhibition (Plasmodium falciparum [2]): 78% | Inhibition (HepG2): 17%

COc1cccc(NC(=O)c2cc([N+](=O)[O-])ccc2NC(=O)CN2CCc3ccccc3C2)c1
Inhibition (Plasmodium falciparum [1]): 100% | Inhibition (Plasmodium falciparum [2]): 37% | Inhibition (HepG2): 5%

CC(C)C[C@H](NC(=O)c1ccc(OCCN2CCOCC2)cc1)C(=O)N[C@H](/C=N/NC(=O)OC(C)(C)C)CCc1ccccc1
Inhibition (Plasmodium falciparum [1]): 96% | Inhibition (Plasmodium falciparum [2]): 87% | Inhibition (HepG2): 8%

COc1ccc2nccc(N3CCC(O)(CCNCc4ccc5c(n4)NC(=O)CS5)CC3)c2n1.Cl
Inhibition (Plasmodium falciparum [1]): 99% | Inhibition (Plasmodium falciparum [2]): 21% | Inhibition (HepG2): 10%

CCOC(=O)c1ccc(NC(=O)NCCCC2CCCN(CCCCCNC(=O)/C=C/c3ccc(Cl)c(Cl)c3)C2)cc1 (configuration not stated)
Inhibition (Plasmodium falciparum [1]): 96% | Inhibition (Plasmodium falciparum [2]): 30% | Inhibition (HepG2): 14%

COc1ccc(Nc2nc(NCc3cccnc3)cc(-c3ccc(OC)cc3)n2)cc1
Inhibition (Plasmodium falciparum [1]): 89% | Inhibition (Plasmodium falciparum [2]): 16% | Inhibition (HepG2): 0%

Cc1ccc2nc(C)n(C3CCN(C(=O)Cc4ccc(F)c(F)c4)CC3)c2c1
Inhibition (Plasmodium falciparum [1]): 100% | Inhibition (Plasmodium falciparum [2]): 100% | Inhibition (HepG2): 4%

Cc1cc(Br)cnc1CCCCNc1cc(=O)c2ccccc2[nH]1.Cl
Inhibition (Plasmodium falciparum [1]): 91% | Inhibition (Plasmodium falciparum [2]): 64% | Inhibition (HepG2): 0%

Cc1cc(N2CCCN(C)CC2)nc(Nc2ccc(Cl)cc2)n1
Inhibition (Plasmodium falciparum [1]): 96% | Inhibition (Plasmodium falciparum [2]): 11% | Inhibition (HepG2): 8%

O=C(Cn1c(CCc2cccc(F)c2F)cc(=O)c2ccccc21)N(CCN1CCCC1)Cc1ccc(-c2ccc(C(F)(F)F)cc2)cc1.O=C(O)C(O)C(O)C(=O)O
Inhibition (Plasmodium falciparum [1]): 99% | Inhibition (Plasmodium falciparum [2]): 57% | Inhibition (HepG2): 89%

N#Cc1ccc(-c2ccc(C(=O)NCCCCN3CCC(c4ccc5c(c4OCC(N)=O)CCCC5)CC3)cc2)cc1
Inhibition (Plasmodium falciparum [1]): 87% | Inhibition (Plasmodium falciparum [2]): 23% | Inhibition (HepG2): 21%

O=[N+]([O-])c1ccc(/C=N/Nc2cc(-c3ccccc3)nc3ccccc23)o1
Inhibition (Plasmodium falciparum [1]): 93% | Inhibition (Plasmodium falciparum [2]): 49% | Inhibition (HepG2): 48%

CCCCNCc1ccc(-c2nc(CN(CCCN3CCN(C)CC3)C(=O)Nc3cccc(Cl)c3)cs2)cc1.O=C(O)C(F)(F)F
Inhibition (Plasmodium falciparum [1]): 99% | Inhibition (Plasmodium falciparum [2]): 73% | Inhibition (HepG2): 35%

CCNc1cc(C(=O)N[C@@H](Cc2ccccc2)[C@H](O)CNCCc2ccccc2)cc(N2CCCCS2(=O)=O)c1.Cl
Inhibition (Plasmodium falciparum [1]): 98% | Inhibition (Plasmodium falciparum [2]): 91% | Inhibition (HepG2): 14%

Cc1cc(Nc2cccc(C(F)(F)F)c2)nc(N)n1
Inhibition (Plasmodium falciparum [1]): 98% | Inhibition (Plasmodium falciparum [2]): 24% | Inhibition (HepG2): 5%

O=C1NC(=O)C(c2cccc(NC(=O)c3ccncc3)c2)=C1c1ccccc1
Inhibition (Plasmodium falciparum [1]): 100% | Inhibition (Plasmodium falciparum [2]): 0% | Inhibition (HepG2): 5%

Cc1cc(C)cc(Oc2c(C(F)(F)F)oc3c(CN4CC(C)OC(C)C4)c(O)ccc3c2=O)c1 (configuration not stated)
Inhibition (Plasmodium falciparum [1]): 89% | Inhibition (Plasmodium falciparum [2]): 54% | Inhibition (HepG2): 5%

Cc1nc(-c2ccc3c(c2)CCN(CCC2CCC(NC(=O)c4cc5cccc(Cl)c5[nH]4)CC2)CC3)no1.Cl (configuration not stated)
Inhibition (Plasmodium falciparum [1]): 100% | Inhibition (Plasmodium falciparum [2]): 46% | Inhibition (HepG2): 36%

O=C(Nc1cccc(OC2CCN(Cc3ccccc3)CC2)c1)c1ccc(Cl)c(Cl)c1.O=C(O)C(F)(F)F
Inhibition (Plasmodium falciparum [1]): 100% | Inhibition (Plasmodium falciparum [2]): 45% | Inhibition (HepG2): 16%

CC1(C)N=C(NC(=O)c2cc([N+](=O)[O-])cc([N+](=O)[O-])c2)N=C(N)N1OCc1cccc2ccccc12
Inhibition (Plasmodium falciparum [1]): 94% | Inhibition (Plasmodium falciparum [2]): 20% | Inhibition (HepG2): 66%

COc1cc(NC(=O)c2ccc(-c3ccccc3)cc2)ccc1OCCCN1CCC(c2ccccc2)CC1.Cl
Inhibition (Plasmodium falciparum [1]): 100% | Inhibition (Plasmodium falciparum [2]): 30% | Inhibition (HepG2): 46%

CC1(C)CCCN(c2ncc(-c3cccc(CNCc4ccccc4O)c3)cn2)C1
Inhibition (Plasmodium falciparum [1]): 96% | Inhibition (Plasmodium falciparum [2]): 82% | Inhibition (HepG2): 35%

From ChEMBL document CHEMBL1157539, “Thousands of chemical starting points for antimalarial lead identification” (Nature, 2010)
